In ChEMBL document CHEMBL2218924, “A broad activity screen in support of a chemogenomic map for kinase signalling research and drug discovery” (Biochem J, 2013) one finds residual activity data, which are given here for 13 molecules.

The target of the experiment is Serine/threonine-protein kinase Nek6 (Homo sapiens) (UniProt Q9HC98). The settings on record: at 10 µM.
Chain of Serine/threonine-protein kinase Nek6 (Homo sapiens) (Q9HC98 whole entry): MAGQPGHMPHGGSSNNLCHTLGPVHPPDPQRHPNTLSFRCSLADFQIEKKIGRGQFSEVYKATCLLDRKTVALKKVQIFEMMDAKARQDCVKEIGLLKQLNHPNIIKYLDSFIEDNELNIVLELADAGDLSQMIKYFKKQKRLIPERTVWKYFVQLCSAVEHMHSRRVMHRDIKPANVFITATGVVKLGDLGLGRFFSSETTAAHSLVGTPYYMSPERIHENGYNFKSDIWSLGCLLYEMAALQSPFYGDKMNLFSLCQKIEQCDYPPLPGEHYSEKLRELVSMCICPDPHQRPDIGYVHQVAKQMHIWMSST
In the case of `c1cc(-c2cnn3cc(-c4ccc(OCCN5CCCCC5)cc4)cnc23)ccn1`, the residual activity is 106%.

On to `O=c1[nH]c2ccccc2n1C1CCN(Cc2ccc(-c3nc4cc5[nH]cnc5cc4nc3-c3ccccc3)cc2)CC1`, for which the residual activity worked out at 116%.

Take `O=C1Nc2ccc3ncsc3c2/C1=C/c1c[nH]cn1`: the residual activity worked out at 77%.

As for `CC(C)[C@H](CO)Nc1nc(Nc2cccc(Cl)c2)c2ncn(C(C)C)c2n1`, the residual activity is 122%.

For `CCc1nc(-c2ccc(OC)cc2)[nH]c1-c1ccncc1`, the residual activity stood at 117%.

`COC(=O)[C@@]1(O)C[C@H]2O[C@]1(C)n1c3ccccc3c3c4c(c5c6ccccc6n2c5c31)C(=O)NC4`: the residual activity worked out at 120%.

`COc1cc2ncnc(Nc3ccc(OCc4ccccc4)cc3)c2cc1OC`: the residual activity amounted to 94%.

In the case of `C[S+]([O-])c1ccc(-c2nc(-c3ccc(F)cc3)c(-c3ccncc3)[nH]2)cc1` (stereo not drawn), the residual activity worked out at 103%.

Turning to `CC(C)(C)c1cc(C=C(C#N)C#N)cc(Br)c1O`, the residual activity turned out to be 118%.

`O=[N+]([O-])/C=C/c1ccc2c(c1)OCO2`: the residual activity turned out to be 113%.

Regarding `CCn1cnc2c(Nc3cccc(Cl)c3)nc(N[C@@H]3CCCC[C@@H]3N)nc21`, the residual activity was determined as 126%.

On to `CN[C@@H]1C[C@H]2O[C@@](C)([C@@H]1OC)n1c3ccccc3c3c4c(c5c6ccccc6n2c5c31)C(=O)NC4`, for which the residual activity is 72%.

On to `COc1ccc2c(c[n+](C)c3c4cc5c(cc4ccc23)OCO5)c1OC`, for which the residual activity was 68%.
